According to PubChem BioAssay (NCI):
This is part of a sample that, as a whole, favours compounds with a hit. Of some 83,000 tested, about 20% had one in any assay.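 96-well plates, one dose, 48 hours. Percent growth reported; active if below 10.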 The source made the active and inactive calls.

These compounds were tested on OVCAR-3 ovarian (assay: NCI-60 one-dose screen, 48 h (100 = growth as untreated, 0 = no growth, -100 = all killed)). Conditions: 10 µM.
Method: Growth inhibition of the OVCAR-3 human tumor cell line is measured as a screen for anti-cancer activity. Cells are grown in 96 well plates and exposed to the test compound for 48 hours. Compounds are tested at a single concentration, which is 10^-5 M for most compounds. The reported endpoint is percent growth (GI% or GIPRCNT), where numbers from 0 - 100% represent growth inhibition, and numbers from -100% - 0 represent cell death. For example, a value of 40 represents 60% growth inhibition. A value of 0 means no net growth occurred over the course of the experiment. A value of -40 indicates 40% of cells at the beginning of the experiment died by the end of the experiment. A value of -100 means all cells are dead at the end of the experiment.
NCI-60 Human Tumor Cell Lines Screen was performed using the standard one-dose NCI protocol, which is described in more detail at https://dtp.cancer.gov/discovery_development/nci-60/default.htm.
Compounds with GIPRCNT values below 10 were considered active. Activity score was based on GIPRCNT using the following formula: […]
Score is 0 for GIPRCNT values of 100 or above, 50 for GIPRCNT values of 0, and 100 for GIPRCNT values of -100.

SMILES	growth
c1ccc(C2CCCCC2)c(OCCCCCN2CCNCC2)c1	76.9% (inactive)
Cc1cc(C)c(/C=C2\C(=O)Nc3ccc(NC(=O)CCCCCCC(=O)NO)cc32)[nH]1	19.4% (inactive)
O/N=C1\CCC2CCCCC2C1 (stereo not given)	111% (inactive)
Cc1ncc([N+](=O)[O-])n1CCOc1ccc(C(=O)/C=C/c2ccc(C(F)(F)F)cc2)cc1	51.3% (inactive)
NCCNc1ccc2cc(-c3nc4ccccc4[nH]3)c(=O)oc2c1	98.7% (inactive)
C/C(=N\NC(=S)N1CCCC1)c1ccccn1	23.8% (inactive)
COc1cc2c3c(cccc3c1)C(=O)N(CCN1CCCC1)C2=O	0.462% (active)
O=C(O)CCCN1C(=O)NC2(C1=O)c1ccccc1-c1ccccc12	109% (inactive)
CCCCCCCCCCN=C(c1ccc(N(C)C)cc1)c1ccc(N(C)C)cc1	2.1% (active)
Clc1ccc(-c2nc(-c3cccs3)cn3ccnc23)cc1	72.6% (inactive)
COc1ccc2oc(=O)cc(C3c4ccc([nH]4)C(c4cc(=O)oc5ccc(OC)cc45)c4ccc([nH]4)C(c4cc(=O)oc5ccc(OC)cc45)c4ccc([nH]4)C(c4cc(=O)oc5ccc(OC)cc45)c4ccc3[nH]4)c2c1 (stereo not given)	-85.2% (active)
COc1ccccc1CNCCCN1C(=O)c2ccc3c4c(ccc(c24)C1=O)C(=O)N(CCCNCCNCCCN)C3=O	-14% (active)
N/C(=N\O)c1cn(C2OC(CO)C(O)C2O)c2ncnc(N)c12 (stereo not given)	-18.3% (active)
CC1(C)CCc2cc(-c3ccn(S(=O)(=O)c4ccc(Cl)cc4)n3)ccc2O1	84% (inactive)
COc1cc(-c2nc3ccc(C)cc3[nH]2)ccc1OCc1nnc(-c2ccc(CC(C)C)cc2)o1	101% (inactive)
CCN(Cc1ccccc1)C1CCN(Cc2cc(Br)ccc2O)CC1	51.8% (inactive)
Cc1ccc2c(c1)-c1cc(C)nn1-c1ccc(C#N)cc1O2	61.8% (inactive)
Cc1[nH]nc2c(=S)[nH]c(=O)[nH]c12	110% (inactive)
O=C(Nc1cccc(F)c1)Nc1cccc(Cl)c1	14.4% (inactive)
c1ccc(CC(NCCNC(Cc2ccccc2)c2ccccc2)c2ccccc2)cc1 (stereo not given)	22.9% (inactive)

SMILES	growth
NC1CCC(Nc2nc(NCc3ccc(-c4ccccc4O)nc3)c3ncn(C4CCCC4)c3n2)CC1 (stereo not given)	-6.34% (active)
CC(=O)Nc1nc(C)c(C(=O)NNC=O)s1	98.6% (inactive)
COc1ccc(-c2nnc(COc3ccc(NC(=O)Nc4cccc(C(F)(F)F)c4)cc3F)o2)cc1	56.9% (inactive)
Cn1c([N+](=O)[O-])cnc1C=C1C(=O)c2ccccc2C1=O	38.1% (inactive)
O=C(c1ccccc1)C(Nc1ccccc1)c1ccccc1 (stereo not given)	97.1% (inactive)
COc1ccc(-c2csc(NC(=O)CO[N+](=O)[O-])n2)cc1	101% (inactive)
Cc1ccc(-n2c(-c3cc4c([nH]c5ccccc54)c(-c4cccc(O)c4)n3)n[nH]c2=S)cc1	-36.1% (active)
O=C1CC[C@@H](C(=O)N[C@H]2CSSC[C@@H](C(=O)NCCc3ccccc3)NC(=O)[C@H](Cc3ccccc3)NC(=O)[C@@H]3CCCN3C(=O)[C@@H]3CCCN3C2=O)N1	104% (inactive)
CCCCn1c(=O)[nH]c2c(c1=O)C(c1ccc(Cl)cc1)c1c([nH]c(=O)n(CCCC)c1=O)N2	115% (inactive)
CCN(CC)CCOC(=O)c1ccc(N=Nc2ccc(O)c(OC)c2)cc1	98.6% (inactive)
c1ccc(COCC[P+](c2ccccc2)(c2ccccc2)c2ccccc2)cc1	3.01% (active)
COc1cc(C(=O)n2nc(N)c3c(C)cc(C)nc32)cc(OC)c1OC	69.3% (inactive)
O=C(C=P(c1ccccc1)(c1ccccc1)c1ccccc1)c1ccc(Br)cc1	64.5% (inactive)
O=C(NNc1nc(N2CCCC2)nc(N2CCCC2)n1)c1ccccc1	108% (inactive)
COc1cc(/C=C/C(=O)c2cc(-c3ccc(C(F)(F)F)cc3)ccc2O)cc(OC)c1OC	74.1% (inactive)
CCN1CCN(c2nc(NNC(=O)c3cccc(OC)c3)nc(N3CCN(C(c4ccccc4)c4ccccc4)CC3)n2)CC1	72.6% (inactive)
Cc1cc(Nc2cccc(F)c2)nc(NCc2ccccc2)n1	0.169% (active)
NC1CCC(Nc2nc(NCc3cc(Cl)ccc3O)c3ncn(C4CCCC4)c3n2)CC1 (stereo not given)	-20.2% (active)
O=C(O)c1ccccc1C(=O)c1cccc2c(F)cccc12	117% (inactive)
CCCCCCCOc1cccc(/C=C2/C(=O)N=C3SCCCN32)c1	50.9% (inactive)
